In PubChem BioAssay (NCATS):
Inconclusive results are not listed. Active and inactive are the calls of the source. Calls follow the shape of the dose curve; as a rule, active = well fitted cell-killing curve with a large enough effect; inconclusive = small, poorly fitted or top-dose-only effect, or effect the other way; inactive = flat fitted curve, though single readings scatter.

Assay: S16 Schwann cell viability assay (CellTiter-Glo assay) (AID 624031);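 also: cellular ATP luminescence as a viability measure; nearly all actives have a fitted effect of over 70% in size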
Settings: S16 rat Schwann cells viability, 24 h; series mostly up to 57.5 µM; activity change, negative = cytotoxicity: at the top concentration
Description: Charcot-Marie-Tooth-Association [CMTA]
National Center for Advancing Translational Sciences [NCATS]
Charcot-Marie-Tooth (CMT) disease was first characterized by Jean-Martin Charcot and Pierre Marie in France and, independently, by Howard Henry Tooth in England in 1886. CMT is one of the most common inherited neurological diseases, affecting approximately 1 in 2,500 Americans. […] The most prevalent type of CMT is known as CMT1A and caused by a duplication of the PMP22 gene which leads to over-expression of this protein. PMP22 is a glycosylated intrinsic membrane protein accounting for 2-5% of the myelin protein content, and its over-expression results in demyelination and subsequently axonal loss.
A pair of cellular transcription-based assays was developed in the S16 rat Schwann cell lines (Hai, M., et al., 2002) stably transfected with orthogonal reporters - firefly luciferase (Fluc) and beta-lactamase (beta-Lac) - whose expression is driven by an intronic regulatory element of the PMP22 gene (Jones, E.A., et al., 2011) to recapitulate endogenous expression of PMP22. A comprehensive library of approved drugs, the NCGC Pharmaceutical Collection (Huang, R., et al., 2011), was screened in the cross-validating platform of the orthogonal reporter assays to identify drug modulators inhibitory towards PMP22 expression.
A set of counter-screens was devised to address non-specific activity of the library. An ATP-dependent CellTiter-Glo assay (developed by Promega Corp) was utilized to control cell viability. In addition, biochemical Fluc enzyme assay was performed to assess direct inhibition of the Fluc enzymatic activity.
Hai, M., Muja, N., DeVries, G.H., Quarles, R.H. and Patel, P.I. Comparative analysis of Schwann cell lines as model systems for myelin gene transcription studies. J Neurosci Res, 2002. 69(4): pp 497-508
Huang, R., Southall, N., Wang, Y., Yasgar A., Shinn P., Jadhav, A. , Nguyen, D.-T. and Austin, C.P., The NCGC pharmaceutical collection: a comprehensive resource of clinically approved drugs enabling repurposing and chemical genomics. Sci Transl Med, 2011. 3(80): p. 80ps16.
Native S16 cells were seeded in white solid-bottom 1536 well plates at between 500-750 cells/6uL in DMEM medium containing 10% FBS, w/o phenol red. After overnight incubation at 37 degree Celsius/5% C02, 23 nL of compounds or DMSO were delivered to each well using a pin tool, followed by 24h-incubation at 37 degree Celsius/5% C02. Then one volume of CellTiter-Glo assay reagent (Promega) was added to each well for cell viability measured by a ViewLux plate reader (PerkinElmer). The % activity was determined by normalizing to the average readings from wells containing no cells relative to DMSO-treated cells (0% Activity). The concentration-effect curves were then classified based on curve quality (r2), response magnitude and degree of measured activity.

Compound	activity change, negative = cytotoxicity
O=C(O)c1cc(N=Nc2ccc(O)c(C(=O)O)c2)ccc1O	-23.9% (inactive)
COC1=C(OC)C(=O)C(C/C=C(\C)CC/C=C(\C)CC/C=C(\C)CC/C=C(\C)CC/C=C(\C)CC/C=C(\C)CC/C=C(\C)CC/C=C(\C)CC/C=C(\C)CCC=C(C)C)=C(C)C1=O	-3.61% (inactive)
CCOc1ccc(NC(=S)Nc2ccc(OCC)cc2)cc1	-9.68% (inactive)
O=C(O)/C=C/C(=O)Nc1ccc(S(=O)(=O)Nc2nccs2)cc1	-0.965% (inactive)
CCCCCCCCCCCCOCCCN	-7.77% (inactive)
OC[C@H]1O[C@@](CO)(O[C@H]2O[C@H](CO)[C@@H](O)[C@H](O)[C@H]2O)[C@@H](O)[C@@H]1O	0% (inactive)
CN1C(=O)OC(C)(C)C1=O	-0.854% [at 25.7 µM] (inactive)
O=P(O)(O)O	1.45% (inactive)
CC(C)(C)c1ccc2c(S(=O)(=O)O)c(C(C)(C)C)ccc2c1	-2.58% (inactive)
CNC(=O)C[C@@H](N)C(=O)N[C@@H](C(=O)N[C@@H]1C(=O)N2[C@@H]1SC(C)(C)[C@@H]2C(=O)O)c1ccc(O)cc1	-17.4% (inactive)
CC(C)CCCCCCc1ccc(O)cc1	3.42% (inactive)
CCCCC/C=C\C/C=C\C/C=C\CCCCC(=O)O	1.71% (inactive)
O=[n+]1ccn([O-])c2ccccc21	3.07% (inactive)
CC12CCC(C[N+](C)(CCC[N+](C)(C)C)C1)C2(C)C (stereo not given)	-18.7% (inactive)
CC(C)NCC(O)COc1ccccc1-n1cccc1 (stereo not given)	-2.59% (inactive)
CC(CCc1ccc(O)cc1)NCC(O)c1ccc(O)cc1 (stereo not given)	8.2% (inactive)
C=Cc1ccc(S(=O)(=O)O)cc1	-1.7% (inactive)
OC[C@H]1O[C@@H]2O[C@H]3[C@H](O)[C@@H](O)[C@@H](O[C@H]4[C@H](O)[C@@H](O)[C@@H](O[C@H]5[C@H](O)[C@@H](O)[C@@H](O[C@H]6[C@H](O)[C@@H](O)[C@@H](O[C@H]7[C@H](O)[C@@H](O)[C@@H](O[C@H]1[C@H](O)[C@H]2O)O[C@@H]7CO)O[C@@H]6CO)O[C@@H]5CO)O[C@@H]4CO)O[C@@H]3CO	6.59% (inactive)
Cc1cccc(C)c1NC(=O)C1CCCCN1C (stereo not given)	0.732% (inactive)
NC(=O)Oc1ccc(Cc2ccccc2)cc1	0% (inactive)

Compound	activity change, negative = cytotoxicity
O=P(O)(O)OC[C@H]1O[C@](O)(COP(=O)(O)O)[C@@H](O)[C@@H]1O	-13.2% (inactive)
O=C(O)COc1ccccc1/C=N/NC(=O)c1ccncc1	5.23% (inactive)
COc1ccc(C(=O)CCC(=O)O)c2ccccc12	-3.08% (inactive)
CCCCCCCCCCCCCC(=O)OCC(COP(=O)([O-])OCC[N+](C)(C)C)OC(=O)CCCCCCCCCCCCC (stereo not given)	0.712% (inactive)
Nc1nccs1	-9.04% (inactive)
ClC(Cl)Cl	-3.84% (inactive)
O=C(O)CCC/C=C\C[C@@H]1[C@@H](/C=C/[C@@H](O)COc2cccc(C(F)(F)F)c2)[C@H](O)C[C@@H]1O	-3.38% (inactive)
Cn1cc(NC(=O)c2cc(NC(=O)c3cc(NC=O)cn3C)cn2C)cc1C(=O)NCCC(=N)N	-15.4% (inactive)
CC1CC(O)CC(C)(C)C1 (stereo not given)	-6.34% (inactive)
COc1cc2c(cc1OC)[C@@H](Cc1cc(OC)c(OC)c(OC)c1)[N+](C)(CCCOC(=O)CC/C=C/CCC(=O)OCCC[N+]1(C)CCc3cc(OC)c(OC)cc3[C@H]1Cc1cc(OC)c(OC)c(OC)c1)CC2 (stereo not given in full)	4.49% (inactive)
NC(=O)C1c2ccccc2CCc2ccccc21	-21.3% (inactive)
N#Cc1ccc2c(c1)N(CCCN1CCC(O)CC1)c1ccccc1S2	-13.6% (inactive)
CCOC(=S)SSC(=S)OCC	0% (inactive)
[O]=[Bi][O][Bi]=[O]	3.91% (inactive)
Cc1cc(-c2ccc(N=Nc3ccc4c(S(=O)(=O)O)cc(S(=O)(=O)O)c(N)c4c3O)c(C)c2)ccc1N=Nc1ccc2c(S(=O)(=O)O)cc(S(=O)(=O)O)c(N)c2c1O	-11.4% (inactive)
CC1C(=O)CC2C3(C)CCC2(C(C)C(=O)O)C(=O)C13 (stereo not given)	-8.82% (inactive)
CC1=CCC2CC1C2(C)C (stereo not given)	4.01% (inactive)
c1ccc2ccccc2c1	5.28% (inactive)
FC(F)(F)C(F)(F)C(F)(F)C(F)(F)C(F)(F)F	-1.77% (inactive)
CS(=O)(=O)c1ccc([C@@H](O)[C@@H](COC(=O)CN)NC(=O)C(Cl)Cl)cc1	-20.9% (inactive)
